Experimental data from PubChem BioAssay (NCI).
This is part of a sample that, as a whole, favours compounds with a hit. Of some 83,000 tested, about 20% had one in any assay.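 Values shown are percent growth following 48 h exposure of cells in 96-well plates to a single concentration of compound; below 10 was considered active.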 Values without a mark were called inactive. The source made the active and inactive calls.

System: HCC-2998 colon
Assay: NCI-60 one-dose screen, 48 h (100 = growth as untreated, 0 = no growth, -100 = all killed)
Settings: 10 µM unless noted
Experimental: Growth inhibition of the HCC-2998 human tumor cell line is measured as a screen for anti-cancer activity. Cells are grown in 96 well plates and exposed to the test compound for 48 hours. Compounds are tested at a single concentration, which is 10^-5 M for most compounds. The reported endpoint is percent growth (GI% or GIPRCNT), where numbers from 0 - 100% represent growth inhibition, and numbers from -100% - 0 represent cell death. For example, a value of 40 represents 60% growth inhibition. A value of 0 means no net growth occurred over the course of the experiment. A value of -40 indicates 40% of cells at the beginning of the experiment died by the end of the experiment. A value of -100 means all cells are dead at the end of the experiment.
NCI-60 Human Tumor Cell Lines Screen was performed using the standard one-dose NCI protocol, which is described in more detail at https://dtp.cancer.gov/discovery_development/nci-60/default.htm.
Compounds with GIPRCNT values below 10 were considered active. Activity score was based on GIPRCNT using the following formula: […]
Score is 0 for GIPRCNT values of 100 or above, 50 for GIPRCNT values of 0, and 100 for GIPRCNT values of -100.

Row | SMILES | growth
1 | O=[N+]([O-])c1ccc(-c2nnc(SCc3ccc(O)c4ncccc34)o2)cc1 | 28%
2 | Oc1ccc(CSc2nnc(-c3ccc(Oc4ccccc4)cc3)n2-c2ccccc2)c2cccnc12 | 30.3%
3 | CCN1C(=O)N(CC)C2SC(N/N=C/c3cccs3)=NC21 (stereo not given) | 15.4%
4 | NS(=O)(=O)c1ccc(Nc2nc(N/N=C/c3ccc(F)cc3)nc(Nc3ccccc3)n2)cc1 | 55.4%
5 | C/C(=C(/c1ccc(O)cc1)c1ccc(OCCN2CCCC2)cc1)c1ccc(Cl)cc1 | 17.2%
6 | COc1cc(/C=C/C(=O)c2ccc(NC(=O)COc3cccc4cccnc34)cc2)cc(OC)c1OC | 112%
7 | C=CCn1c(SCC(=O)Nc2cccc(C(=O)/C=C/c3ccccc3)c2)nc2ccccc2c1=O | 96%
8 | CCNC(=O)Oc1ccc(/C(=C(/C)c2ccccc2)c2ccc(OCCN3CCCC3)cc2)cc1 | 93.4%
9 | CC[C@@](C)(NC(=O)C(C)(C)NC(=O)[C@@H](NC(=O)[C@@H]1CCCN1C(=O)C(C)(C)NC(=O)[C@H](CC(C)C)NC(=O)CNC(=O)C(C)(C)NC(=O)[C@@H](NC(=O)C(C)(C)NC(=O)[C@H](CCC(N)=O)NC(=O)[C@H](C)NC(=O)C(C)(C)NC(=O)[C@H](C)NC(=O)C(C)(C)NC(=O)[C@@H]1CCCN1C(=O)C(C)(C)NC(C)=O)C(C)C)C(C)C)C(=O)N[C@@H](CCC(N)=O)C(=O)N[C@@H](CCC(N)=O)C(=O)N[C@H](CO)Cc1ccccc1 | 29.3% [4.25 µM]
10 | COC[C@]12CC[C@@H](C)[C@H](C)[C@H]1C1=CC[C@@H]3[C@@]4(C)CCCNC(C)(C)[C@@H]4CC[C@@]3(C)[C@]1(C)CC2 | 20.1%
11 | O=C(N/N=C\c1ccc(Cl)cc1)c1ccc2nc(-c3ccc(Br)cc3)[nH]c2c1 | -42.5% (active)
12 | CN1CCN(Cc2ccc(NC(=O)c3cncc(C#Cc4cnc5ccc(O[C@H]6CCOC6)nn45)c3)cc2C(F)(F)F)CC1 | -61.3% (active)
13 | O=C(NCCCNc1cc(-c2cn(-c3ccccc3)nc2-c2cccc(O)c2)ccn1)Nc1ccc(F)cc1 | -60.3% (active)
14 | O=S(=O)(Nc1ccc(-n2cnc3cc(-c4ccc(O)cc4)ccc32)cc1)C1CC1 | 103%
15 | COc1cc(O)c2c(c1)/C=C/C[C@H](O)[C@H](O)C(=O)/C=C\C[C@H](C)OC2=O | -41.9% (active)
16 | NNC(=O)c1sc2nc(-c3cnccn3)cc(-c3cccs3)c2c1N | 100%
17 | Clc1ccc(-c2csc(Nc3cccc(Nc4csc(-c5ccc(Cl)cc5)n4)c3)n2)cc1 | 89.3%
18 | O=C(C[n+]1ccnc2ccccc21)c1ccc(O)c(O)c1 | 81.2%
19 | O=C(CCCCCCN1CC(=O)N2[C@@H](c3cccc(Cl)c3)c3[nH]c4ccccc4c3C[C@H]2C1=O)NO | 72.1%
20 | Nc1nc(-c2cccc([N+](=O)[O-])c2)c(N=Nc2ccccc2Cl)s1 | 107%

Row | SMILES | growth
21 | CC1(C)CC[C@]2(C(=O)O)CC[C@]3(C)C(=CCC4[C@@]5(C)C[C@@H](O)[C@@H]6OC(c7cccc([N+](=O)[O-])c7)OC[C@@]6(C)C5CC[C@]43C)C2C1 (stereo not given in full) | 42%
22 | CCN1C/C(=N\S(=O)(=O)c2ccccc2)N(CC)C1=S | 98.4%
23 | CC1COc2c(N3CCN(C)CC3)c(F)cc3c(=O)c(C(=O)N/N=C/c4cc[nH]c4)cn1c23 (stereo not given) | 22.6%
24 | Cc1ccc(NC(=O)N[C@@H](Cc2cc(F)cc(F)c2)C(=O)NC2C(=O)N3CCC[C@H]3C(=O)N3CCCC[C@H]3C(=O)N[C@@H](C)C(=O)N3C[C@H](C)C[C@H]3C(=O)O[C@H]2C)c(F)c1 (stereo not given in full) | 23.9%
25 | CCOC(=O)c1c(NCC(=O)Nc2ccc(Br)cc2)sc2c1CCCC2 | 67.9%
26 | CN1CCN(c2nc(-c3csc(-c4ccncc4)n3)cc3ccccc23)CC1 | 48.8%
27 | O=C(NNc1nc2cc(F)c(F)cc2n2cccc12)c1ncccn1 | 62.4%
28 | C[C@H]1[C@H](C)CC[C@]2(COC(=O)c3cccnc3)CC[C@]3(C)C(=CC[C@@H]4[C@@]5(C)CCCNC(C)(C)[C@@H]5CC[C@]43C)[C@H]12 | 49.6%
29 | N#C/C(=C\c1ccc(N2CCCCC2)cc1)C(=O)Nc1sc2c(c1C#N)CCC2 | 105%
30 | NC(=O)c1c(NC(=O)c2cccc(C(F)(F)F)c2F)sc2c1CCC(=O)C2 | 44.1%
31 | N#Cc1ccc(S(=O)(=O)Nc2ccc(-c3cnc(N)[nH]3)cc2)cc1 | 105%
32 | CCOC(=O)c1nn(-c2ccc(C)cc2)c(=O)c2c(N)c(C#N)c(-c3ccc(OC)cc3)cc12 | 110%
33 | COc1cc(/C=N/Nc2ccnc3cc(Cl)ccc23)cc(OC)c1O | -81.9% (active)
34 | Cc1ccc(-c2cc(-c3ccc(N(C)C)cc3)n3c(n2)nc2ccccc23)cc1 | 80.3%
35 | O=C1c2c(c3c4cccnc4[nH]c3c3ccc4ccccc4c23)C(=O)N1CCN1CCNCC1 | 81.8%
36 | CCOC(=O)CC(=O)CSC1=NC2C(NN1)N(C)C(=O)N2C (stereo not given) | 105%
37 | CC(C)(C)n1nnnc1C(Nc1nccs1)c1cc2cccc3ccc4cccc1c4c32 (stereo not given) | 113%
38 | O=C(/C=C/c1cn(-c2ccccc2)nc1-c1ccc(Cl)cc1)c1cc2ccccc2oc1=O | 102%
39 | CCCC(=O)NC(c1cccnc1)c1ccc2c(C)ccnc2c1O (stereo not given) | 24%
40 | CCOc1c(C#N)c(Nc2ccc(S(N)(=O)=O)cc2)c(C#N)c2nnc(C)n12 | 106%
